Drawing on the supplement of paper PMC11628255, “Interference of metal ions on the bioluminescent signal of firefly, Renilla, and NanoLuc luciferases in high-throughput screening assays” (Frontiers in Chemistry, 2024), this text covers residual bioluminescent signal for eleven compounds.

The test system of test [1] is Renilla luciferase (RLuc). Description: residual bioluminescent signal relative to negative (DMSO) control; higher = less interference (more residual luciferase signal). The method in brief: (§1)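 Purified firefly, NanoLuc or Renilla luciferase was tested with each metal salt at 0.01, 1 and 5 mM final, in 384-well plates. Buffers were screening or HEPES. Salts in water were pre-incubated with enzyme for 10 min at room temperature, and luminescence was read 10 min after substrate addition. Wells were run in triplicate. Residual signal is each well's luminescence as a percentage of the mean vehicle (DMSO) control on the same plate.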

In test [2] the test system is NanoLuc luciferase (NLuc). The test is described as above. An outline of the steps:
as §1

Where [3] appears, read: metal salt concentration 0.01 mM, HEPES conditions (100 mM HEPES, 0.05% BSA, 0.3 M sodium ascorbate, pH 7.5).
Setting [4] is: metal salt concentration 0.01 mM, screening conditions (50 mM Tris-HCl, […] KH2PO4, […] NaCl, 0.25 mM EDTA, 0.1% BSA, 0.3 M sodium ascorbate, pH 7.4).
Setting [5] is: metal salt concentration 1 mM, HEPES conditions (100 mM HEPES, 0.05% BSA, 0.3 M sodium ascorbate, pH 7.5).
Where [6] appears, read: metal salt concentration 1 mM, screening conditions (50 mM Tris-HCl, […] KH2PO4, […] NaCl, 0.25 mM EDTA, 0.1% BSA, 0.3 M sodium ascorbate, pH 7.4).
Where [7] appears, read: metal salt concentration 5 mM, HEPES conditions (100 mM HEPES, 0.05% BSA, 0.3 M sodium ascorbate, pH 7.5).
Where [8] appears, read: metal salt concentration 5 mM, screening conditions (50 mM Tris-HCl, […] KH2PO4, […] NaCl, 0.25 mM EDTA, 0.1% BSA, 0.3 M sodium ascorbate, pH 7.4).
The mark [9] stands for this setting: metal salt concentration 0.01 mM, HEPES conditions (100 mM HEPES, 0.1% BSA, pH 7.5).
Where [10] appears, read: metal salt concentration 0.01 mM, screening conditions (PBS, 0.1% BSA, pH 7.4).
[11] abbreviates: metal salt concentration 1 mM, HEPES conditions (100 mM HEPES, 0.1% BSA, pH 7.5).
[12] abbreviates: metal salt concentration 1 mM, screening conditions (PBS, 0.1% BSA, pH 7.4).
The mark [13] stands for this setting: metal salt concentration 5 mM, HEPES conditions (100 mM HEPES, 0.1% BSA, pH 7.5).
Setting [14] is: metal salt concentration 5 mM, screening conditions (PBS, 0.1% BSA, pH 7.4).

Each structure is given as a SMILES string. ± gives the standard deviation of the averaged measurements.

On to `O=S(=O)([O-])[O-].[Mn+2]` [manganese(II) sulfate], for which the residual bioluminescent signal was 112 ± 9.2% in test [1] (setting [3]); 103 ± 12% in test [1] (setting [4]); 101 ± 3.7% in test [1] (setting [5]); 102 ± 5.1% in test [1] (setting [6]); 71.9 ± 9.5% in test [1] (setting [7]); 108.6 ± 0.66% in test [1] (setting [8]).

Take `O.O.O.O.O.O.O.O.O.O.O=S(=O)([O-])[O-].[Na+].[Na+]` [sodium sulfate]: the residual bioluminescent signal in test [1] (setting [3]) worked out at 112 ± 4.9%; in test [1] (setting [4]), 111 ± 1.9%; in test [1] (setting [5]) it was 75.1 ± 66%; in test [1] (setting [6]), 108 ± 9.8%; in test [1] (setting [7]) it was 118 ± 11%; in test [1] (setting [8]), 109 ± 13%.

In the case of `O=C([O-])[O-].[K+].[K+]` [potassium carbonate], the residual bioluminescent signal was 91.3 ± 2.9% in test [2] (setting [9]); 100 ± 4% in test [2] (setting [10]); 92.1 ± 8.9% in test [2] (setting [11]); 97.6 ± 3% in test [2] (setting [12]); 95.6 ± 1.7% in test [2] (setting [13]); 96.6 ± 3.6% in test [2] (setting [14]). The residual bioluminescent signal in test [1] (setting [3]) is 90.4 ± 4.2%; in test [1] (setting [4]), 88.9 ± 2.2%; in test [1] (setting [5]) it was 93.2 ± 9.6%; in test [1] (setting [6]), 92.2 ± 5.6%; in test [1] (setting [7]), 96.4 ± 7%; in test [1] (setting [8]), 76.8 ± 4.4%.

As to `O.O.O.O.O.O.O.O=S(=O)([O-])[O-].[Mg+2]` [magnesium sulfate], the residual bioluminescent signal was 85.7 ± 4.6% in test [1] (setting [3]); 88.5 ± 5.2% in test [1] (setting [4]); 99.3 ± 11% in test [1] (setting [5]); 93.1 ± 12% in test [1] (setting [6]); 97.7 ± 5.9% in test [1] (setting [7]); 109 ± 27% in test [1] (setting [8]).

`[Cl][Fe]([Cl])[Cl]` [iron(III) chloride]: the residual bioluminescent signal in test [1] (setting [3]) was found to be 91.5 ± 7.9%; in test [1] (setting [4]), 94.1 ± 10%; in test [1] (setting [5]) it was 2.32 ± 0.56%; in test [1] (setting [6]), 39.9 ± 12%; in test [1] (setting [7]), 0.985 ± 0.12%; in test [1] (setting [8]) it was 0.807%.

For `O=S(=O)([O-])[O-].[Fe+2]` [iron(II) sulfate], the residual bioluminescent signal in test [1] (setting [3]) was determined as 83.1 ± 2.5%; in test [1] (setting [4]), 99.5 ± 4%; in test [1] (setting [5]) it was 2.25 ± 0.97%; in test [1] (setting [6]) it was 13.5 ± 2.4%; in test [1] (setting [7]), 0.704 ± 0.68%; in test [1] (setting [8]) it was 0.762 ± 0.34%.

`[Cl][Fe][Cl]` [iron(II) chloride]: the residual bioluminescent signal is 62.9 ± 8.6% in test [1] (setting [3]); 85.9 ± 6.2% in test [1] (setting [4]); 1.9 ± 1.7% in test [1] (setting [5]); 3.45 ± 1.9% in test [1] (setting [6]); 0.774 ± 0.53% in test [1] (setting [7]); 0.404 ± 0.27% in test [1] (setting [8]).

In the case of `O=C([O-])[O-].[Cs+].[Cs+]` [caesium carbonate], the residual bioluminescent signal in test [2] (setting [9]) stood at 99.36 ± 0.78%; in test [2] (setting [10]) it was 98.8 ± 6.6%; in test [2] (setting [11]), 96.5 ± 3.1%; in test [2] (setting [12]) it was 102 ± 3%; in test [2] (setting [13]), 91.4 ± 3.5%; in test [2] (setting [14]), 92.2 ± 2.9%. The residual bioluminescent signal in test [1] (setting [3]) turned out to be 91.5 ± 6.8%; in test [1] (setting [4]), 94.9 ± 6.5%; in test [1] (setting [5]) it was 100 ± 11%; in test [1] (setting [6]), 93 ± 4.2%; in test [1] (setting [7]) it was 87.4 ± 1.1%; in test [1] (setting [8]), 87.8 ± 5.2%.

For the compound `CC#N.CC#N.CC#N.CC#N.F[B-](F)(F)F.[Cu+]` [tetrakis(acetonitrile)copper(I) tetrafluoroborate], the residual bioluminescent signal in test [1] (setting [3]) was 98.7 ± 11%; in test [1] (setting [4]), 103 ± 2.8%; in test [1] (setting [5]) it was 0.774 ± 0.32%; in test [1] (setting [6]), 0.538 ± 0.36%; in test [1] (setting [7]), 1.06 ± 0.76%; in test [1] (setting [8]), 0.628 ± 0.43%.

`[Cl-].[Na+]` [sodium chloride]: the residual bioluminescent signal in test [2] (setting [9]) was determined as 95.5 ± 3.6%; in test [2] (setting [10]), 99.4 ± 2.9%; in test [2] (setting [11]) it was 99.8 ± 3.9%; in test [2] (setting [12]) it was 102 ± 4.1%; in test [2] (setting [13]), 98.5 ± 2.6%; in test [2] (setting [14]), 99.4 ± 4.3%. Also, the residual bioluminescent signal in test [1] (setting [3]) worked out at 97.4 ± 13%; in test [1] (setting [4]) it was 91.3 ± 5.2%; in test [1] (setting [5]), 104 ± 18%; in test [1] (setting [6]) it was 88.6 ± 1.3%; in test [1] (setting [7]), 111 ± 5%; in test [1] (setting [8]) it was 94.4 ± 11%.

In the case of `[Cl][Pt-2]([Cl])([Cl])[Cl].[K+].[K+]` [potassium tetrachloroplatinate(II)], the residual bioluminescent signal in test [2] (setting [9]) worked out at 91.45 ± 0.79%; in test [2] (setting [10]), 99.8 ± 2.3%; in test [2] (setting [11]), 8.06 ± 0.51%; in test [2] (setting [12]), 7.81 ± 1.1%; in test [2] (setting [13]) it was 7.52 ± 0.31%; in test [2] (setting [14]), 5.07 ± 0.66%. The residual bioluminescent signal in test [1] (setting [3]) came to 93.6 ± 1.9%; in test [1] (setting [4]) it was 96.1 ± 1.4%; in test [1] (setting [5]), 16.3 ± 9.4%; in test [1] (setting [6]), 8.11 ± 2.9%; in test [1] (setting [7]), 3.38 ± 2.1%; in test [1] (setting [8]) it was 1.17 ± 0.82%.
